Our source for the growth inhibition values is PubChem BioAssay (NCI).

The structures appear in SMILES notation. The panel holds about 79,000 compounds, 15% with a hit somewhere; the sample as a whole holds those more often. Unmarked numbers belong to inactive results. Calls of active or inactive are those of the source. Cut-off read from the data, not from the text of the source: active = growth inhibition above about 70%; inactive = the rest.

A short description of assay [1]: NCI Yeast Anticancer Drug Screen. Data for the rad50 strain (AID 155).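 Note: 0% = growth of vehicle-only cultures of the same strain.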 The note with it: S. cerevisiae rad50 strain growth inhibition, hits give high values; at 50.0 µM unless noted. In a few lines:
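Cells are treated with compound, grown, and their growth is then scored against vehicle-only cultures of the same repair-deficient yeast strain.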

Assay [2] can be described thus: NCI Yeast Anticancer Drug Screen. Data for the mec2-1 strain (AID 157). To be noted: S. cerevisiae mec2-1 strain, hits give high values; at 50.0 µM unless noted. In a few lines: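 Cells of the genetically defined mec2-1 yeast strain are incubated with test compound. Inhibition of growth is calculated against vehicle-treated controls.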
The nature of assay [3]: NCI Yeast Anticancer Drug Screen. Data for the sgs1 mgt1 strain (AID 161).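 Note: 0% = growth of cultures given vehicle only.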 The note with it: S. cerevisiae sgs1 mgt1 strain, hits give high values; at 50.0 µM unless noted. The essentials: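 Test agents were incubated with a DNA-repair-mutant yeast strain. Growth was then read and compared against vehicle-treated controls.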
Assay [4] can be described thus: NCI Yeast Anticancer Drug Screen. Data for the cln2 rad14 strain (AID 165).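 Note: 0% = growth equal to vehicle treated cultures.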 To be noted: S. cerevisiae cln2 rad14 strain, hits give high values; at 50.0 µM unless noted. In a few lines: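 The screen exposed genetically defined yeast (cln2 rad14) to test compounds and scored growth inhibition relative to vehicle-treated controls.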
The nature of assay [5]: NCI Yeast Anticancer Drug Screen. Data for the bub3 strain (AID 167). The note with it: S. cerevisiae bub3 mutant strain, hits give high values; at 50.0 µM unless noted. The essentials:
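Part of a panel of yeast mutants defective in DNA damage repair or cell cycle regulation. Each strain is grown with compound, and inhibition is calculated relative to solvent-treated cultures.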

A short description of assay [6]: NCI Yeast Anticancer Drug Screen. Data for the mlh1 rad18 strain (AID 175). The note with it: S. cerevisiae mlh1 rad18 strain growth inhibition, hits give high values; at 50.0 µM unless noted. The essentials: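 Compound-treated yeast growth, normalised to vehicle controls. Strain bears defined DNA repair mutations.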

With `COc1ccccc1NC(=O)C1=C(C)NC(C)=C(C(=O)Nc2ccccc2OC)C1c1ccc(C)cc1`, the growth inhibition in assay [1] was 12.7%; in assay [2], -10.3%; in assay [3], 3.75%; in assay [4] it was 12.1%; in assay [5], 12.3%; in assay [6], -0.85%.
As to `O=C(Nc1ccc(O)cc1)c1ccc([N+](=O)[O-])cc1`, the growth inhibition is -1.75% in assay [1]; 6.6% in assay [2]; 3.35% in assay [3]; 0.05% in assay [4]; 9.05% in assay [5]; -2.2% in assay [6].
Regarding `NC(N)=NC(N)=Nc1cc(Cl)c(Cl)cc1Cl`, the growth inhibition in assay [1] was 98.2% (active); in assay [2] it was 99.5% (active); in assay [3], 99.3% (active); in assay [4], 98.8% (active); in assay [5], 99.2% (active); in assay [6], 99.3% (active).
In the case of `Cc1cc([N+](=O)[O-])c(Nc2ccc(C)c(Cl)c2)c([N+](=O)[O-])c1`, the growth inhibition in assay [1] was 8.15%; in assay [2], 36.7%; in assay [3], 29.6%; in assay [4] it was -8.05%; in assay [5], 52.1%; in assay [6], 33.6%.
On to `CC(=O)Nc1cccc(Br)c1`, for which the growth inhibition is -18.1% in assay [1]; -23.6% in assay [2]; -18.1% in assay [3]; -12.8% in assay [4]; -25.5% in assay [5]; -19.1% in assay [6].
For `C/C=C/C(=O)Oc1ccc[nH]c1=O`, the growth inhibition in assay [1] was -10.9%; in assay [2], 13.1%; in assay [3], 4.85%; in assay [4], -2.15%; in assay [5], 11.8%; in assay [6], -4.25%.
For `Cc1nnc(N)nc1C`, the growth inhibition in assay [1] is 33%; in assay [2], 9.5%; in assay [3], -10.1%; in assay [4], -0.8%; in assay [5], -1.3%; in assay [6] it was 13.6%.
As for `C=C1C(=O)O[C@@H]2C[C@@H](C)[C@@H]3C=CC(=O)[C@@]3(C)[C@@H](OC(=O)CCCC(=O)O[C@H]3[C@@H]4C(=C)C(=O)O[C@@H]4C[C@@H](C)[C@@H]4C=CC(=O)[C@]43C)[C@H]12`, the growth inhibition was 50.1% in assay [1]; 49% in assay [2]; 57.6% in assay [3]; 31.1% in assay [4]; 58% in assay [5]; 34.9% in assay [6].
For `Cc1c(C(=O)C/C(=N/NC(=O)C[n+]2ccccc2)C(=O)Nc2ccccc2)[n+](=O)c2ccccc2n1O`, the growth inhibition in assay [1] was -37.5%; in assay [2], 0.2%; in assay [3], -40.7%; in assay [4], -0.7%; in assay [5], -15.2%; in assay [6] it was -31.4%.
For `OC(Cc1ccc2ccccc2n1)(C(F)(F)F)C(F)(F)F`, the growth inhibition is -53.8% in assay [1]; -43.6% in assay [2]; -37.4% in assay [3]; -3.85% in assay [4]; -29.9% in assay [5]; -21.8% in assay [6].
`COc1cccc(C(=O)c2ccncc2C)c1OC`: the growth inhibition in assay [1] is -14.6%; in assay [2], -4.45%; in assay [3], 9.95%; in assay [4], -7.95%; in assay [5], 28%; in assay [6], -8.1%.
For `COc1ccc(C2=NC(CO)[C@H](c3ccccc3)O2)cc1OC` (stereo not given in full), the growth inhibition in assay [1] is 2.35%; in assay [2], -13.2%; in assay [3], 8.05%; in assay [4], 17.4%; in assay [5], -3.75%; in assay [6], -7.15%.
For `Cc1cc(C(=O)C(C#N)=Nc2ccc(N(C)C)cc2)c(CN2C(=O)c3ccccc3C2=O)c(=O)n1C`, the growth inhibition was 22.9% in assay [1]; -12.1% in assay [2]; 19.3% in assay [3]; -28.1% in assay [4]; -6.15% in assay [5]; 5.95% in assay [6].
On to `CCOC(=O)N/N=C/c1ccccc1C`, for which the growth inhibition in assay [1] is -9.05%; in assay [2] it was -3.15%; in assay [3], -6.9%; in assay [4] it was 25.2%; in assay [5] it was -3.5%; in assay [6], -15.4%.
On to `CCO[C@@H]1OC(=O)[C@H]2C(c3ccc(Cl)cc3)=NO[C@@H]12`, for which the growth inhibition in assay [1] was -13.4%; in assay [2], -33.7%; in assay [3], 0.05%; in assay [4] it was 3.6%; in assay [5] it was 29.8%; in assay [6], -4.9%.
In the case of `CC(C)(C)C(C(=O)O)C(=O)O`, the growth inhibition in assay [1] is 11.2%; in assay [2] it was 8%; in assay [3] it was 0.45%; in assay [4] it was -7.4%; in assay [5] it was 5.2%; in assay [6] it was 13.6%.
Regarding `OCc1ccc(Cl)c(Cl)c1`, the growth inhibition was -4.15% in assay [1]; -11.9% in assay [2]; 0.1% in assay [3]; 8.15% in assay [4]; 2.8% in assay [5]; 3.3% in assay [6].
Turning to `CC(CO)Cc1ccccc1` (stereo not given), the growth inhibition is -1.85% in assay [1]; -12.8% in assay [2]; -11.2% in assay [3]; 7.45% in assay [4]; -3.7% in assay [5]; -9.7% in assay [6].
On to `CCOC(=O)c1ccc(N(CCO)CCO)cc1`, for which the growth inhibition in assay [1] was 3.45%; in assay [2], 12.4%; in assay [3], 5.45%; in assay [4] it was -94.2%; in assay [5] it was 32.5%; in assay [6] it was 13.7%.
As to `CC1=C(C(=O)OC(C)(C)C)C(c2ccc([N+](=O)[O-])cc2)C(C(=O)OC(C)(C)C)=C(C)N1`, the growth inhibition in assay [1] was 0.2%; in assay [2], -4.9%; in assay [3], 3.85%; in assay [4] it was 12.2%; in assay [5], -12.8%; in assay [6], 15.4%.
